Source: PubChem BioAssay (several laboratories)
Yeast superoxide = yeast age-related superoxide inhibition as caloric restriction mimetic | S. cerevisiae aged cells, superoxide DHE fluorescence; stronger effect = lower value | superoxide response (% of plate mean), % at 10 µM | 330,000 compounds, 0.18% hits;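 active = superoxide response under a set limit, about three screen SD below normal, cut at about 65% in these data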;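 note: yeast aged for seven days with compound at 30 °C before DHE staining; 100% = average MFI of all compound-treated wells on the plate with controls excluded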
SKN-1 inh = inhibitors of C. elegans SKN-1. C. elegans VP596 Pgst-4::GFP/RFP ratio, acrylamide-induced, 24 h. 360,000 compounds, 0.49% hits. inhibition, % at 21.8 µM;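 active = interference check ratio from 0.5 to 1.5 plus GFP to RFP signal ratio inhibition reaching or exceeding a fixed threshold, cut at about 30% in these data, passing the limit was not always enough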
VLA-4 inh = inhibition in a human VLA-4 binding assay; inhibition, % (about 7 µM as worked out from the volumes in the protocol); VLA-4 expressing cells, ligand binding flow cytometry; P13612; 330,000 compounds, 0.2% hits; AID 2557; in the data active = inhibition above about 50%
Target sequence (P13612 whole entry, looked up): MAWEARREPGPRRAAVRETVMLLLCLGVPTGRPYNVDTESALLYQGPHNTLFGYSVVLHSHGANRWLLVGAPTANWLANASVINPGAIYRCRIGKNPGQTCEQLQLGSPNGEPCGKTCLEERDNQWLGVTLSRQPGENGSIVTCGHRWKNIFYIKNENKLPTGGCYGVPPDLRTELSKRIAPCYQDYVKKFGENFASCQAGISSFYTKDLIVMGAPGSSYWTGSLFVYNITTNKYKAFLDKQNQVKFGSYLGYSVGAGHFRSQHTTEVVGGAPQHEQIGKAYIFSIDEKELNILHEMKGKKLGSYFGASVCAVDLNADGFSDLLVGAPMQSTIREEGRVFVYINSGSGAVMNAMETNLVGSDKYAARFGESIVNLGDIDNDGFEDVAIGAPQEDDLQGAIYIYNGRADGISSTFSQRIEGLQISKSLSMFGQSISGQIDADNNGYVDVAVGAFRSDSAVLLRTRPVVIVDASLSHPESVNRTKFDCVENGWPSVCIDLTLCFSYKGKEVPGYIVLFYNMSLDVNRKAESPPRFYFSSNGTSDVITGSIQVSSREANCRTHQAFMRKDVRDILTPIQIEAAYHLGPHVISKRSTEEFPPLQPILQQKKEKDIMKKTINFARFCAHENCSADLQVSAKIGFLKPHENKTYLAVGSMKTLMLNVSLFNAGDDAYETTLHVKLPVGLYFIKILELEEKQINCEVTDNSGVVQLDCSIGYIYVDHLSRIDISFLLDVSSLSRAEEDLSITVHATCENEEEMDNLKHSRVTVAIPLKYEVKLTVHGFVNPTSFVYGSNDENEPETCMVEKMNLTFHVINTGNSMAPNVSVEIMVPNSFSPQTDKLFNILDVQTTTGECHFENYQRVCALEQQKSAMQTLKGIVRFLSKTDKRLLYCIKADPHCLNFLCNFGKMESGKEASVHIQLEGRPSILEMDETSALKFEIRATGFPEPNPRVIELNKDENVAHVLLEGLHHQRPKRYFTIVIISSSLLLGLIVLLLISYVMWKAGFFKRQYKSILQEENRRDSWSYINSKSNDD
Platelet DG rel = platelet dense granule release activity; human platelet-rich plasma, SFLLRN dense granule ATP release, luminescence; inhibition, %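 (compounds screened at 7.5 µM in platelet-rich plasma)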; 300,000 compounds, 0.22% hits;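 active = mean replicate score, as percent of positive control, at or above 50; inconclusive = mean below 50 but at least one replicate at or above 50; inactive = mean and every replicate below 50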
ABCB6 inh 2 = inhibitors of human ABC transporter ABCB6; 360,000 compounds, 0.19% hits; fluorescence ratio to DMSO, % at 10 µM; AID 602162; K562-ABCB6 porphyrin accumulation, flow cytometry, 1 h; stronger effect = lower value; Q9NP58;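 active = fluorescence ratio to DMSO below 75%, the collection mean minus 3 SD; inconclusive = too few cells collected in the well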;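 note: signal is porphyrin accumulated inside mitochondria; 100% equals median channel fluorescence of DMSO control wells; lower ratio means ABCB6 inhibition with less porphyrin fluorescence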
The depositor's hits bear a star. Only some compounds are listed: those with a hit (about 1.2% of all), similar ones and a draw of the others.

Screening Cc1nc(CN(C)c2ncnc3ccc(-c4ccc5c(c4)OCO5)cc23)cs1 returned SKN-1 inh 3 and ABCB6 inh 2 99.
`Cc1c(-n2c(CN3C(=O)c4ccccc4C3=O)nc3ccccc3c2=O)c(=O)n(-c2ccccc2)n1C` gave Yeast superoxide 110, SKN-1 inh 40*, VLA-4 inh 11, Platelet DG rel 7 and ABCB6 inh 2 99.
Screening O=C(c1cc(Cl)cc(Cl)c1)N1CCC2CC1c1cc(N3CCCCC3)ccc12 (stereo unspecified) returned SKN-1 inh 2 and ABCB6 inh 2 100.
Screening Cc1c(C(=O)N2CCN(S(=O)(=O)c3ccccc3F)CC2)oc2c(Cl)cccc12 returned Yeast superoxide 117, SKN-1 inh 45*, VLA-4 inh 43 and ABCB6 inh 2 97.
Screening CCOc1cc(NC(=O)c2ccco2)c(OCC)cc1NC(=O)CCc1ccccc1OC returned Yeast superoxide 87, SKN-1 inh 39*, VLA-4 inh -12, Platelet DG rel 8 and ABCB6 inh 2 100.
N#C/C(=C\c1ccc(-c2ccccc2)o1)C(=O)Nn1cnnc1 was read as Yeast superoxide 97, SKN-1 inh 51*, VLA-4 inh 17, Platelet DG rel 1 and ABCB6 inh 2 95.
For CC(C)c1cccc(-c2csc(C(C)(O)c3cccc(F)c3)n2)c1 (stereo unspecified) the results were SKN-1 inh 1 and ABCB6 inh 2 93.
Cc1cc(C)n(-c2ccc(F)cc2)c(=O)c1C#N was read as Yeast superoxide 101, SKN-1 inh -3, VLA-4 inh -7, Platelet DG rel 3 and ABCB6 inh 2 99.
`Cc1ccccc1-c1cnc(C(O)c2ccc(Cl)c(F)c2)[nH]1` (stereo unspecified) gave SKN-1 inh 3 and ABCB6 inh 2 99.
For CCc1c(C)nc2nc(SCc3ccccc3Cl)[nH]n2c1=O the results were Yeast superoxide 105, SKN-1 inh 8, VLA-4 inh 3, Platelet DG rel 0 and ABCB6 inh 2 61*.
CCOc1ccc(N(CC(=O)Nc2ccc(OC)cc2)S(=O)(=O)c2c(C)noc2C)cc1 was read as Yeast superoxide 97, SKN-1 inh -8, VLA-4 inh 4, Platelet DG rel -5 and ABCB6 inh 2 93.
Cc1nonc1C(=O)N/N=C/c1ccc(O)c(O)c1 was read as Yeast superoxide 99, SKN-1 inh -2, VLA-4 inh -16, Platelet DG rel 67* and ABCB6 inh 2 96.
`CCCNC(=O)C1(C)CCCN(Cc2ccc(-c3ccccc3)o2)C1` (stereo unspecified) gave SKN-1 inh 15 and ABCB6 inh 2 101.
For Cc1c(O)ccc(/C=N/Nc2ncccc2[N+](=O)[O-])c1O the results were Yeast superoxide 85, SKN-1 inh -9, VLA-4 inh 2, Platelet DG rel 63* and ABCB6 inh 2 106.
Screening CCOC(=O)c1c(C)[nH]c(C(=O)C(C)OC(=O)c2oc3ccccc3c2COC)c1C (stereo unspecified) returned Yeast superoxide 91, SKN-1 inh 3, VLA-4 inh -5, Platelet DG rel 73* and ABCB6 inh 2 101.
For C[C@@H](C(=O)NCc1ccccc1)[C@@H]1C[C@@]1(C)[C@@H](NC(=O)OCc1ccccc1)c1ccccc1 the results were Yeast superoxide 103, SKN-1 inh 6, VLA-4 inh -5, Platelet DG rel -1 and ABCB6 inh 2 103.
Cc1cc2nc(-c3ccccc3)c(Cc3cccc(Cl)c3)n2c(C)c1Br was read as SKN-1 inh 8 and ABCB6 inh 2 97.
Screening COc1ccc(/C(C)=N/NC(=O)CNC(=O)/C=C\c2ccccc2OC)c(OC)c1 returned Yeast superoxide 108, SKN-1 inh 37*, VLA-4 inh 10, Platelet DG rel -12 and ABCB6 inh 2 98.
COc1ccc(NC(=O)C2CCN(C(=O)Cc3ccccc3)CC2)cc1OC was read as Yeast superoxide 110, SKN-1 inh 10, VLA-4 inh -8, Platelet DG rel 0 and ABCB6 inh 2 101.
O=c1c2ccccc2sc2ccccc12 was read as SKN-1 inh 43* and ABCB6 inh 2 104.
For CCOC(=O)c1c(C)n(C)c2ccc(OCC(O)CN3C(=O)c4ccccc4S3(=O)=O)cc12 (stereo unspecified) the results were Yeast superoxide 89, SKN-1 inh -4, VLA-4 inh -2, Platelet DG rel 3 and ABCB6 inh 2 35*.
For COc1ccc(CO/N=C/c2c(C)[nH]c(=O)[nH]c2=O)cc1 the results were Yeast superoxide 104, SKN-1 inh 3, VLA-4 inh -5, Platelet DG rel 72* and ABCB6 inh 2 101.
O=C1CCCN1CCCNc1nc(NCc2cccs2)nc2ccsc12 was read as SKN-1 inh 21 and ABCB6 inh 2 91.
`CC1(c2ccc(Cl)cc2)NC(=O)N(CN2CCOCC2)C1=O` (stereo unspecified) gave Yeast superoxide 90, SKN-1 inh 37*, VLA-4 inh -3, Platelet DG rel 1 and ABCB6 inh 2 103.
Screening CCCCC(CC)CN=C(N)NC(N)=NCCCCCCN=C(N)NC(N)=NCC(CC)CCCC (stereo unspecified) returned Yeast superoxide 76, SKN-1 inh 38*, VLA-4 inh 29 and ABCB6 inh 2 105.
Cc1ccccc1-c1cc2nc(NCc3ccccc3F)n(C)c(=O)c2s1 was read as SKN-1 inh -11 and ABCB6 inh 2 91.
For O=C(c1cccs1)N1CCc2c([nH]c3ccccc23)C1c1ccccn1 (stereo unspecified) the results were Yeast superoxide 99, SKN-1 inh 5, VLA-4 inh -4, Platelet DG rel 9 and ABCB6 inh 2 99.
For COC(=O)c1ccc(C#Cc2ccccc2)o1 the results were Yeast superoxide 104, SKN-1 inh 37*, VLA-4 inh 6, Platelet DG rel 6 and ABCB6 inh 2 98.
`CCCCCCN1C[C@H](O)[C@@H](n2cc(C3CC3)nn2)C[C@@H]1c1ccccc1` gave SKN-1 inh -1 and ABCB6 inh 2 97.
`CCN(CC)c1ccc(S(=O)(=O)N2CCOCC2)cc1NC(=O)CN1C(=O)NC2(CCCC2)C1=O` gave Yeast superoxide 103, SKN-1 inh -5, VLA-4 inh -6, Platelet DG rel 13 and ABCB6 inh 2 101.
For Clc1ccc2oc(-c3ccccn3)nc2c1 the results were Yeast superoxide 104, SKN-1 inh 39*, VLA-4 inh -9, Platelet DG rel 3 and ABCB6 inh 2 122.
Screening Cc1csc(NC(=O)c2cn3ccccc3n2)n1 returned Yeast superoxide 80, SKN-1 inh -2, VLA-4 inh 7, Platelet DG rel 57* and ABCB6 inh 2 100.
CCOc1cc(C=NNC(=O)N(c2ccccc2)c2ccccc2)ccc1O was read as SKN-1 inh 1 and ABCB6 inh 2 96.
OCn1c2ccccc2c2ccccc21 was read as Yeast superoxide 97, SKN-1 inh 4, VLA-4 inh 7, Platelet DG rel 3 and ABCB6 inh 2 96.
Screening CN(C(=O)Nc1cnc2ccccc2c1)c1ccccc1 returned Yeast superoxide 105, SKN-1 inh 6, VLA-4 inh -15, Platelet DG rel -15 and ABCB6 inh 2 93.
`CCS(=O)(=O)c1ccc2oc(Nc3ccccc3Br)nc2c1` gave Yeast superoxide 104, SKN-1 inh 22, VLA-4 inh 2, Platelet DG rel 27 and ABCB6 inh 2 95.
Screening CCCCCCCCN1C(=O)[C@H](CC(=O)NCCC(C)C)C[C@@]2(C(=O)OC)CCCCC=C12 returned SKN-1 inh -2 and ABCB6 inh 2 98.
